Bioassay records deposited in PubChem BioAssay by University of Kansas High Throughput Screening Laboratory.
Pf apPOL block: Pf-apPOL DNA polymerase inhibition; Recombinant Pf-apPOL, molecular beacon fluorescence, 1.5 h; inhibition, % at 10 µM; 0.25% of 210,000 active; AID 1794808
mHTT-CaM PPI inh: disrupts binding of mutant huntingtin to calmodulin; P42858; AlphaScreen His-mHTT/GST-CaM binding, luminescence; inhibition, % at 15 µM; 3.6% of 190,000 active; AID 1671202;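 also: 0% = both proteins with DMSO and 100% = one protein alone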
Numbers without * were called inactive; nt = no result given; ! = not active in a repeat. The entries come from a sample that favours hits as a whole. Rule as the data show it: active = inhibition above about 50%; inactive = the rest.

SMILES | Pf apPOL block | mHTT-CaM PPI inh
O=C(c1cc(Cl)ccc1Cl)N1CCCC(c2nnc(C(F)(F)F)o2)C1 (centres undefined) | -1 | -9
CC(=O)NC(c1cccc([N+](=O)[O-])c1)c1ccc2cccnc2c1O (centres undefined) | 1 | 100*
COc1ccc(-n2ccnc2SCC(=O)Nc2ccccc2C(F)(F)F)cc1 | 6 | 19
Cc1[nH]n(-c2ccccc2)c(=O)c1C(c1ccco1)c1c(C)[nH]n(-c2ccccc2)c1=O | -7 | 54*
Cc1ccc2[nH]cc(CCN3CC(C(=O)Nc4ccc(F)cc4)CC3=O)c2c1 (centres undefined) | 1 | 10
C[C@H]1[C@@H](c2ccccc2)Oc2c(Cl)cccc2S(=O)(=O)N1Cc1cccc(Cl)c1 | -3 | 59*
COc1ccc(NC(=O)CC(NCCC2=CCCCC2)C(=O)O)c(OC)c1 (centres undefined) | -1 | -1
Cc1cc(COC(=O)C2N3C(=O)[C@@H](NC(=O)COc4ccccc4)[C@H]3SC2(C)C)on1 (some centres undefined) | -7 | 8
Cn1cnnc1SCC(=O)Nc1ccccc1 | -3 | 1
c1ccc(CCn2c(-c3ccccc3)csc2=Nc2ccccc2)cc1 | nt | 1
CSc1nc2sc3c(c2c(=O)n1Cc1ccccc1)CCN(C)C3 | -6 | 9
NC(=O)c1c(NC(=O)c2ccco2)sc2c1CCC2 | 0 | 2
COC(=O)C(C)Oc1cc(C)cc2oc(=O)cc(-c3ccccc3)c12 (centres undefined) | -4 | -7
CCS(=O)(=O)N1CCN(c2nc(C)nc(C)c2Cc2cccc(C)c2)CC1 | -1 | 6
COc1ccc(C2Nc3ccc(Br)cc3C3C=CCC32)cc1[N+](=O)[O-] (centres undefined) | -9 | 86*
CC(=O)N1CCC2(CC1)N=C(c1cc(Cl)ccc1O)CC(c1ccc(F)cc1)N2 (centres undefined) | -3 | 100*
COc1cc(/C=C2\SC(=Nc3ccccc3)NC2=O)cc(I)c1O | 3 | 68*
CCCOc1nccnc1N1CCC(N(C)S(=O)(=O)N(C)C)C1 (centres undefined) | 2 | 12
CC(C)Oc1ccc(NC(=O)c2ccc([N+](=O)[O-])cc2Cl)cc1 | -9 | 10
COc1cccc(-c2nc(C3CCN(C(=O)Cc4c[nH]c5ccccc45)CC3)no2)c1 | -3 | 65*
c1nc(N2CCNCC2)c2sc3nc(N4CCOCC4)c4c(c3c2n1)CCCC4 | -10 | 14
O=C(CN1C(=O)/C(=C/c2ccc(Cl)cc2)Sc2ccccc21)NCCN1CCCC1 | 4 | 24
CC(=O)N(C1=C(N2CCOCC2)C(=O)c2ccccc2C1=O)C(C)C | -3 | 12
CCOCC(=O)Nc1nnc2ccccn12 | -5 | 4
CC(=O)N(CN1C(=O)c2ccc([N+](=O)[O-])cc2C1=O)c1ccc(F)cc1 | 3 | 23
SMILES | Pf apPOL block | mHTT-CaM PPI inh
C=CCOc1ccc(C(Nc2ccccn2)c2ccc3cccnc3c2O)cc1 (centres undefined) | 5 | 99*
O=C(Nc1ccc(Oc2ccccc2)cc1)C1CC(=O)N(c2ccccc2Cl)C1 (centres undefined) | 0 | 72*
Cc1cccc(CN2C(=O)CCc3c(C)nc(C)nc32)c1 | 51* | 23
COc1ccc(C2C3CCCC=C3C(C#N)=C(N)C2(C#N)C#N)cc1 (centres undefined) | -1 | 23
CCC(C)NC(=O)c1cn(C2CCCCC2)c(=O)c2c1c1ccccc1n2C (centres undefined) | 0 | 9
N#Cc1ccc(C2=COC3(CCCN(C(=O)C4CCCCC4)C3)C2)cc1 (centres undefined) | -5 | -18
COc1ccc(Nc2ncc3c(n2)CCN(Cc2ccc4c(c2)OCCO4)C3)cc1 | -6 | 61*
CC(C)C1C(=O)N(Cc2cn(CCC3OCCCO3)nn2)CCS(=O)(=O)N1Cc1ccc(-c2ccc(Cl)cc2)cc1 (centres undefined) | -19 | 44
Cc1cccc(NC(=O)c2c(F)c(F)c(F)c(F)c2F)c1C | -2 | -2
COc1cc(CNC(=O)c2cc3c(n2C)CCN(Cc2ccccc2)C3)cc(OC)c1 | -1 | 48
CC(=O)N1c2ccc(S(=O)(=O)N3CCc4ccccc4C3)cc2CC1C (centres undefined) | 3 | 27
Cc1ccc(C)c(N2CCN(C(=O)c3ccc4c(c3)nc3n4CCCC3)CC2)c1 | -5 | 84*
O=[N+]([O-])c1cccc(-c2csc(N=Nc3c(O)[nH]c4ccc(Br)cc34)n2)c1 | 1 | nt
CCCc1nnc(NC(=O)C(CC)Sc2nnnn2-c2ccccc2)s1 (centres undefined) | -3 | -2
COc1ccc(-n2c(=O)[nH]cc(C(=O)Nc3cccc([N+](=O)[O-])c3)c2=O)cc1OC | -3 | -6
Cc1nc(C2CCCN(C(=O)c3nccc4ccccc34)C2)n[nH]1 (centres undefined) | 10 | 1
Cc1cccc(NC(=O)c2cc(C)n3nc(C)cc3n2)c1 | 1 | -9
COc1ccc(C2C3=C(NCCN=C3c3ccc(Cl)cc3)C(=O)N2c2ccccc2)cc1 (centres undefined) | -3 | 2
N=Cc1c(C(F)(F)F)[nH]n(-c2nc3ccccc3s2)c1=O | 8 | 5
O=C(Nc1nnc(SCc2c(F)cccc2Cl)s1)c1cc(-c2ccco2)on1 | 61* | 18
CC(=O)N1CCc2[nH]c3ccc(C(=O)N(C)c4cccc(Cl)c4)cc3c2C1 | -6 | 50*
Cc1ccc(S(=O)(=O)N2CCC(=O)N([C@H](COCc3cccc(Cl)c3)C(C)C)CC2)cc1 | -3 | -3
O=C(Cc1ccc(F)cc1)Nc1ncccn1 | -3 | 17
COc1cccc(C(=O)N2CCC3(C2)C(=O)N(C)c2ccccc23)c1OC (centres undefined) | -7 | 19
COc1ccc(C2=N/C(=C\C=C\c3ccccc3)C(=O)O2)cc1[N+](=O)[O-] | -2 | 13
